# Test results taken from PubChem BioAssay (NCI).
# Where “and” joins values, the source holds several entries; their conditions need not be identical. Equal values may be shown once. This is part of a sample that, as a whole, favours compounds with a hit. Of some 83,000 tested, about 20% had one in any assay.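 Interpretation: 100, growth as untreated; towards 0, rising growth inhibition; 0, no net growth; 0 to -100, cell death. Compounds scoring below 10 were considered active.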 Calls of active or inactive are those of the source.
# Test system: OVCAR-3 ovarian
# Assay: NCI-60 one-dose screen, 48 h (100 = growth as untreated, 0 = no growth, -100 = all killed)
# Settings: 10 µM unless noted
row,SMILES,growth
1,O=[N+]([O-])c1ccccc1/C=N\Nc1ccccc1,94.5% (inactive) and 92.7% (inactive)
2,CCN(CC)CCNc1cc(-c2cccc(OC(F)(F)F)c2)nc2ccc(N3CCCC3)cc12,75.8% (inactive) and -2.31% (active) and 47.2% (inactive)
3,CC(=O)Nc1cc(S(=O)(=O)O)cc2cc(S(=O)(=O)O)c(N=Nc3ccccc3)c(O)c12,121% (inactive) and 109% (inactive)
4,CC(C)CNC(=O)c1ccccc1C(=O)NC1(C(=O)NCC(C)C)CCCC1,116% (inactive) and 109% (inactive)
5,COc1cc2nc(N3CCN(C(=O)C4COc5ccccc5O4)CC3)nc(N)c2cc1OC (centres undefined),107% (inactive) and 109% (inactive) and 103% (inactive)
6,O=C(Cc1cccc2ccccc12)N/N=C/c1ccc2c(c1)CCC2,75.8% (inactive)
7,CC1=C(/C=C/C(C)=C/C=C/C(C)=C/C(=O)O)C(C)(C)CCC1,88.2% (inactive) and 95% (inactive) and 107% (inactive)
8,O=C(Nc1ccc(Br)cc1)c1cc(Br)ccc1O,-18.3% (active) and -5.1% (active)
9,Cc1cc(-c2ccc(NS(=O)(=O)c3ccccc3)c(C)c2)ccc1NS(=O)(=O)c1ccccc1,90.1% (inactive) and 107% (inactive)
10,O=C(CCl)c1ccc2c(c1)Nc1ccccc1S2,96.8% (inactive) and 71.6% (inactive)
11,CC1CCCc2sc3nc(NNC(=O)c4cnccn4)n(-c4ccccc4)c(=O)c3c21 (centres undefined),0.919% (active) and -3.1% (active)
12,Cc1cc(O)c(C(C)C)cc1N,76.6% (inactive) and 116% (inactive)
13,COc1ccc2cc3[n+](cc2c1OC)CCc1cc2c(cc1-3)OCO2,55.4% (inactive) and 54.2% (inactive)
14,COc1c(/C(C)=N/N=c2sc(C(C)=O)nn2-c2ccc(Cl)cc2)c(Oc2ccccc2)c(OC)c2occc12,102% (inactive)
15,OC(COc1cccc2ccccc12)CN1CCN(c2ccc(Cl)cc2)CC1 (centres undefined),83.2% (inactive) and 116% (inactive)
16,CNc1ccc2nc3ccc(=[N+](C)C)cc-3sc2c1,-7.57% (active) and -9.51% (active)
17,CC1=NN(c2ccccc2)C(=O)C1C(=O)c1ccccc1 (centres undefined),102% (inactive)

row,SMILES,growth
1,OCCN1CCN(CCO)CC1,119% (inactive) and 108% (inactive) and 109% (inactive)
2,CC1=CCC2CC1C2(C)C (centres undefined),89.2% (inactive) and 95.1% (inactive)
3,COc1cc(/C=N/Nc2nc3c([nH]2)c(=O)n(C)c(=O)n3C)ccc1O,122% (inactive) and 110% (inactive)
4,S=C(S)N1CCCC1,69.5% (inactive) and 100% (inactive)
5,CC(=O)Oc1cc(C(=O)O)cc(OC(C)=O)c1OC(C)=O,105% (inactive)
6,CCN(CC)C(=O)c1cccnc1,109% (inactive)
7,O=C(Nc1cccc(Cl)c1)c1cc2ccccc2cc1O,18.5% (inactive) and 14.7% (inactive)
8,Cn1c(SSc2ccc(-c3cccnc3)n2C)ccc1-c1cccnc1,98.9% (inactive) and 102% (inactive)
9,CN1CCN(CCC=C2c3ccccc3Sc3ccc(S(=O)(=O)N(C)C)cc32)CC1,91.4% (inactive) and 71.7% (inactive)
10,Oc1c(Cl)cc(Cl)cc1Sc1cc(Cl)cc(Cl)c1O,47.1% (inactive) and 11.6% (inactive) and 76.5% (inactive)
11,Cn1c(=O)n(-c2ccc(C(C)(C)C#N)cc2)c2c3cc(-c4cnc5ccccc5c4)ccc3ncc21,13.7% (inactive) and -10.6% (active)
12,O=C(N/N=C/c1ccccc1)N/N=C/c1ccccc1,120% (inactive)
13,COc1ccc(-c2cn[nH]c2-c2cc(OC)c(OC)c(OC)c2)cc1N,-7.09% (active) and -1.14% (active)
14,C1CCCCNCCC1,112% (inactive)
15,COc1ccccc1C(C)=O,106% (inactive) and 110% (inactive)
16,NS(=O)(=O)c1cc2c(cc1Cl)NC(C(Cl)Cl)NS2(=O)=O (centres undefined),119% (inactive) and 126% (inactive)
17,O=C(Oc1cccc(OC(=O)c2ccccc2)c1)c1ccccc1,76.3% (inactive) and 101% (inactive)
